Measurements as given in the supplement of paper PMC10646978.
± gives the standard deviation.

How the values were obtained:
Settings in all cases: modulator concentration 10 µM
[1] = tested on: RAW-Dual (murine macrophage reporter line); assay: NF-kB reporter (SEAP) activity fold change vs agonist alone; higher = enhanced NF-kB activity
How it was run: (§1)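 Overnight stimulation with a PRR agonist followed pre-incubation for 1 hour at 37 °C with compound at 10 μM final. This was done in RAW-Dual murine macrophage reporter cells seeded at 50 000 per well in 384-well plates. NF-κB (SEAP, QUANTI-Blue absorbance at 620 nm) and IRF (Lucia luciferase, QUANTI-Luc luminescence) were read from the supernatant. Each reporter's fold change relative to the mean agonist-only control on the same plate was averaged over replicate plates.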

[2] = tested on: RAW-Dual (murine macrophage reporter line); assay: IRF reporter (Lucia luciferase) activity fold change vs agonist alone; higher = enhanced IRF activity
How it was run: as §1

[3] = tested on: RAW-Dual (murine macrophage reporter line); assay: viability score (confluency relative to resting cells, overnight) (fraction); higher = more viable, active = viable (0.7 or more)
How it was run: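 RAW-Dual macrophages in 384-well plates were exposed overnight to compound at 10 μM final. Confluency was imaged with IncuCyte, and two confluency masks were generated with IncuCyte software over all imaged wells. The viability score is confluency expressed relative to resting cells. Compounds were called viable if both masks exceeded 70% of resting cells.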

[4] = agonist: CpG ODN 1826 0.5 ug/mL

CCOC(=O)c1ccccc1NC(=O)CN(c1cc(Cl)ccc1OC)S(C)(=O)=O
NF-kB reporter [1, 4]: 1.02 ± 0.15
NF-kB reporter ([1]; agonist: LPS 0.1 ug/mL): 1.09 ± 0.067
NF-kB reporter ([1]; agonist: MPLA […]): 0.897 ± 0.054
IRF reporter ([2]; agonist: 3'3'-cGAMP 10 ug/mL): 1.02 ± 0.029
IRF reporter ([2]; agonist: LPS 0.1 ug/mL): 1.38 ± 0.2
IRF reporter ([2]; agonist: MPLA […]): 1.14 ± 0.14
viability score [3]: 1.01 (active)

COc1ccc(C2(C#N)CCC(C(=O)O)CC2)cc1OC1CCCC1 (stereo unspecified)
NF-kB reporter [1, 4]: 1.37 ± 0.11
NF-kB reporter ([1]; agonist: LPS 0.1 ug/mL): 1.16 ± 0.085
NF-kB reporter ([1]; agonist: MPLA […]): 1.37 ± 0.16
IRF reporter ([2]; agonist: 3'3'-cGAMP 10 ug/mL): 1.05 ± 0.048
IRF reporter ([2]; agonist: LPS 0.1 ug/mL): 1.25 ± 0.083
IRF reporter ([2]; agonist: MPLA […]): 1.38 ± 0.12
viability score [3]: 1.02 (active)

O=C(C=Cc1ccc(-c2cccc(Cl)c2)o1)c1ccc(Cl)cc1
NF-kB reporter [1, 4]: 0.755 ± 0.085
NF-kB reporter ([1]; agonist: LPS 0.1 ug/mL): 0.746 ± 0.038
NF-kB reporter ([1]; agonist: MPLA […]): 0.857 ± 0.079
IRF reporter ([2]; agonist: 3'3'-cGAMP 10 ug/mL): 0.446 ± 0.031
IRF reporter ([2]; agonist: LPS 0.1 ug/mL): 0.896 ± 0.058
IRF reporter ([2]; agonist: MPLA […]): 0.724 ± 0.14
viability score [3]: 0.957 (active)

CCN(CC)c1ccc(C=NNC(=O)c2ccccc2)c(O)c1
NF-kB reporter [1, 4]: 2.34 ± 0.38
NF-kB reporter ([1]; agonist: LPS 0.1 ug/mL): 2.11 ± 0.16
NF-kB reporter ([1]; agonist: MPLA […]): 4.3 ± 0.34
IRF reporter ([2]; agonist: 3'3'-cGAMP 10 ug/mL): 0.0729 ± 0.013
IRF reporter ([2]; agonist: LPS 0.1 ug/mL): 2.18 ± 0.29
IRF reporter ([2]; agonist: MPLA […]): 2.36 ± 0.42
viability score [3]: 0.814 (active)

CCOC(=O)C1=C(C)NC(C)=C(C(=O)OCC)C1c1ccc(N(C)C)cc1
NF-kB reporter [1, 4]: 1.14 ± 0.13
NF-kB reporter ([1]; agonist: LPS 0.1 ug/mL): 1.07 ± 0.071
NF-kB reporter ([1]; agonist: MPLA […]): 1.24 ± 0.069
IRF reporter ([2]; agonist: 3'3'-cGAMP 10 ug/mL): 0.855 ± 0.16
IRF reporter ([2]; agonist: LPS 0.1 ug/mL): 1.04 ± 0.095
IRF reporter ([2]; agonist: MPLA […]): 0.94 ± 0.24
viability score [3]: 0.996 (active)

CCCCCCCCCCC[C@@H](C[C@@H]1OC(=O)[C@H]1CCCCCC)OC(=O)[C@H](CC(C)C)NC=O
NF-kB reporter [1, 4]: 1.1 ± 0.083
NF-kB reporter ([1]; agonist: LPS 0.1 ug/mL): 0.92 ± 0.058
NF-kB reporter ([1]; agonist: MPLA […]): 1.02 ± 0.044
IRF reporter ([2]; agonist: 3'3'-cGAMP 10 ug/mL): 1.04 ± 0.23
IRF reporter ([2]; agonist: LPS 0.1 ug/mL): 0.927 ± 0.048
IRF reporter ([2]; agonist: MPLA […]): 0.923 ± 0.12
viability score [3]: 1 (active)

CC=CCn1c(=O)c2c(nc3n2CC(C(C)(C)C)=NN3)n(C)c1=O
NF-kB reporter [1, 4]: 1.02 ± 0.092
NF-kB reporter ([1]; agonist: LPS 0.1 ug/mL): 1.09 ± 0.1
NF-kB reporter ([1]; agonist: MPLA […]): 1.08 ± 0.11
IRF reporter ([2]; agonist: 3'3'-cGAMP 10 ug/mL): 1 ± 0.026
IRF reporter ([2]; agonist: LPS 0.1 ug/mL): 1.28 ± 0.2
IRF reporter ([2]; agonist: MPLA […]): 0.943 ± 0.099
viability score [3]: 0.96 (active)

CCc1sc2sncc2c1Br
NF-kB reporter [1, 4]: 0.199 ± 0.022
NF-kB reporter ([1]; agonist: LPS 0.1 ug/mL): 0.817 ± 0.06
NF-kB reporter ([1]; agonist: MPLA […]): 1.17 ± 0.11
IRF reporter ([2]; agonist: 3'3'-cGAMP 10 ug/mL): 0.315 ± 0.014
IRF reporter ([2]; agonist: LPS 0.1 ug/mL): 0.713 ± 0.14
IRF reporter ([2]; agonist: MPLA […]): 0.549 ± 0.076
viability score [3]: 0.895 (active)

CC(=O)OCCN(CCOC(C)=O)c1c(C)[nH]c(=O)[nH]c1=O
NF-kB reporter [1, 4]: 0.864 ± 0.067
NF-kB reporter ([1]; agonist: LPS 0.1 ug/mL): 0.809 ± 0.079
NF-kB reporter ([1]; agonist: MPLA […]): 0.994 ± 0.089
IRF reporter ([2]; agonist: 3'3'-cGAMP 10 ug/mL): 0.976 ± 0.05
IRF reporter ([2]; agonist: LPS 0.1 ug/mL): 1.52 ± 0.093
IRF reporter ([2]; agonist: MPLA […]): 1.7 ± 0.17
viability score [3]: 1.02 (active)

CCN(CC)c1ccc2cc(-c3nnc(NCc4ccc(F)cc4)s3)c(=O)oc2c1
NF-kB reporter [1, 4]: 1.08 ± 0.085
NF-kB reporter ([1]; agonist: LPS 0.1 ug/mL): 0.955 ± 0.059
NF-kB reporter ([1]; agonist: MPLA […]): 0.906 ± 0.055
IRF reporter ([2]; agonist: 3'3'-cGAMP 10 ug/mL): 0.941 ± 0.035
IRF reporter ([2]; agonist: LPS 0.1 ug/mL): 1.08 ± 0.13
IRF reporter ([2]; agonist: MPLA […]): 0.981 ± 0.085
viability score [3]: 1.01 (active)

COCCN1CCC(NC(=O)c2cnc3ccccc3n2)CC1
NF-kB reporter [1, 4]: 0.441 ± 0.024
NF-kB reporter ([1]; agonist: LPS 0.1 ug/mL): 1.02 ± 0.085
NF-kB reporter ([1]; agonist: MPLA […]): 1.35 ± 0.072
IRF reporter ([2]; agonist: 3'3'-cGAMP 10 ug/mL): 0.951 ± 0.05
IRF reporter ([2]; agonist: LPS 0.1 ug/mL): 1.14 ± 0.25
IRF reporter ([2]; agonist: MPLA […]): 1.2 ± 0.48
viability score [3]: 0.935 (active)

Cc1cc(-n2cc(C(=O)N3CCOCC3)nn2)ccc1F
NF-kB reporter [1, 4]: 1.06 ± 0.33
NF-kB reporter ([1]; agonist: LPS 0.1 ug/mL): 1.1 ± 0.075
NF-kB reporter ([1]; agonist: MPLA […]): 1.02 ± 0.065
IRF reporter ([2]; agonist: 3'3'-cGAMP 10 ug/mL): 0.98 ± 0.045
IRF reporter ([2]; agonist: LPS 0.1 ug/mL): 1.01 ± 0.17
IRF reporter ([2]; agonist: MPLA […]): 1.14 ± 0.17
viability score [3]: 0.991 (active)

COCCNc1nc(SCC(=O)Nc2cccc(C(F)(F)F)c2)nc2ccccc12
NF-kB reporter [1, 4]: 0.268 ± 0.022
NF-kB reporter ([1]; agonist: LPS 0.1 ug/mL): 0.549 ± 0.051
NF-kB reporter ([1]; agonist: MPLA […]): 0.528 ± 0.043
IRF reporter ([2]; agonist: 3'3'-cGAMP 10 ug/mL): 0.601 ± 0.035
IRF reporter ([2]; agonist: LPS 0.1 ug/mL): 1.29 ± 0.28
IRF reporter ([2]; agonist: MPLA […]): 1.42 ± 0.46
viability score [3]: 0.956 (active)
